According to PubChem BioAssay (NCATS):
Where “and” joins values, the source holds several entries; their conditions need not be identical. Equal entries are not always repeated. Results filed as inconclusive are left out. Calls of active or inactive are those of the source. Calls follow the shape of the dose curve; as a rule, active = well fitted curve in the direction sought with a large enough effect; inconclusive = small, poorly fitted or top-dose-only effect, or another doubt; inactive = no such curve, though single readings can be large; an effect the other way counts as inactive or inconclusive.

Legend:
[1] = target: Cytochrome P450 3A7 (Homo sapiens) (UniProt P24462); assay: Cytochrome P450 family 3 subfamily A member 7 (CYP3A7) small molecule antagonists: luciferase biochemical qHTS assay (AID 1963596); also: % is scaled to controls: 0 for no effect and ±100 for the full control effect; nearly all actives have a fitted effect of over 40% in size
Outline: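 Luminescence from luciferin released by CYP3A7 from a proluciferin substrate, read 20 min after detection reagent. Compound and enzyme-substrate mix sat 10 min before NADPH regeneration solution; reaction ran 1 h at room temperature.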

[2] = Viability qHTS for spleen associated tyrosine kinase inhibitor (SYKi) drug resistant MV4-11 cells (AID 1963824); also: nearly all actives have a fitted effect of over 35% in size; also: potency is read from the fitted curve at half-maximal effect
Outline: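 SYK-inhibitor-resistant MV4-11 AML cells were seeded at 500 per well onto compound and cultured 72 hours (37 °C, 5% CO2). CellTiter-Glo was then added, and after 10 min at room temperature, luminescence gave viability.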

[3] = Quantitative highthroughput screen to assess conditional lethalithy of NOMO1 cells grown in RPMI1640 with untreated serum (RPMI+s) (AID 1963876); also: nearly all actives have a fitted effect of over 35% in size; also: potency is read from the fitted curve at half-maximal effect;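 as to Viability: 100% = DMSO wells and 0% = empty wells without cells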
Outline: (§1)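 Each medium arm—HPLM with 10% dialyzed FBS, or RPMI1640 with 5 mM glucose and 10% untreated or dialyzed FBS—was screened against an 11-point, 3-fold compound titration for 48 h at 37 °C, with CellTiter-Glo luminescence as endpoint.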

[4] = Quantitative highthroughput screen to assess conditional lethalithy of P12 Ichikawa cells grown in Human Plasma-Like Medium with dialyzed fetal bovine serum (HPLM+ds) (AID 1963879); conditions: Potency: viability; also: nearly all actives have a fitted effect of over 35% in size; also: potency is read from the fitted curve at half-maximal effect; as to Viability: series mostly up to about 46 µM
Outline: as §1

[5] = Quantitative highthroughput screen to assess conditional lethalithy of P12 Ichikawa cells grown in RPMI1640 with dialyzed fetal bovine serum (RPMI+ds) (AID 1963880); conditions: Potency: P12-Ichikawa viability; also: nearly all actives have a fitted effect of over 35% in size; also: potency is read from the fitted curve at half-maximal effect;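 as to Viability: 100% = DMSO wells and 0% = empty wells on each plate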
Outline: as §1

[6] = Quantitative highthroughput screen to assess conditional lethalithy of P12 Ichikawa cells grown in RPMI1640 with untreated serum (RPMI+s) (AID 1963881); conditions: Potency: viability; also: nearly all actives have a fitted effect of over 35% in size; also: potency is read from the fitted curve at half-maximal effect;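 as to Viability: series mostly up to about 46 µM; 100% = DMSO wells and 0% = empty wells without cells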
Outline: as §1

[7] = Cellular viability qHTS for adrenocortical cancer (ACC) cell line NCI-H295R (AID 1963990); also: nearly all actives have a fitted effect of over 60% in size; also: potency is read from the fitted curve at half-maximal effect
Outline: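 Adrenocortical carcinoma cells, suspended at 300 000 cells/mL in serum-free DMEM plus ITS, rested overnight before pin transfer of compound. After two days' incubation, ATP-dependent luminescence was recorded and curve-fitted.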

[8] = Quantitative highthroughput screen to assess conditional lethalithy of NOMO1 cells grown in RPMI1640 with dialyzed fetal bovine serum (RPMI+ds) (AID 1963877); also: nearly all actives have a fitted effect of over 30% in size; also: potency is read from the fitted curve at half-maximal effect;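 as to Viability: series mostly up to about 46 µM; 100% = DMSO control wells and 0% = empty wells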
Outline: as §1

[9] = Quantitative highthroughput screen to assess conditional lethalithy of NOMO1 cells grown in Human Plasma-Like Medium with dialyzed fetal bovine serum (HPLM+ds) (AID 1963878); also: nearly all actives have a fitted effect of over 35% in size; also: potency is read from the fitted curve at half-maximal effect;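 as to Viability: 100% = DMSO wells and 0% = empty wells on each plate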
Outline: as §1

[10] = Quantitative highthroughput screen to assess conditional lethalithy of SEM cells grown in Human Plasma-Like Medium with dialyzed fetal bovine serum (HPLM+ds) (AID 1963882); also: nearly all actives have a fitted effect of over 35% in size; also: potency is read from the fitted curve at half-maximal effect; as to Viability: series mostly up to about 46 µM
Outline: as §1

[11] = Quantitative highthroughput screen to assess conditional lethalithy of SEM cells grown in RPMI1640 with unreated serum (RPMI+s) (AID 1963883); also: nearly all actives have a fitted effect of over 35% in size; also: potency is read from the fitted curve at half-maximal effect;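 as to Viability: 100% = DMSO wells and 0% = empty wells without cells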
Outline: as §1

[12] = Quantitative highthroughput screen to assess conditional lethalithy of SEM cells grown in RPMI1640 with dialyzed fetal bovine serum (RPMI+ds) (AID 1963884); also: nearly all actives have a fitted effect of over 35% in size; also: potency is read from the fitted curve at half-maximal effect;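 as to Viability: series mostly up to about 46 µM; 100% = DMSO control wells and 0% = empty wells without cells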
Outline: as §1

[13] = Cellular viability qHTS for adrenocortical cancer (ACC) cell line SW-13 (AID 1963989); conditions: SW-13 ACC cells viability, CellTiter-Glo, 48 h; activity (max response): active compounds read low; also: nearly all actives have a fitted effect of over 65% in size; also: potency is read from the fitted curve at half-maximal effect;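 as to activity (max response): cells grown in serum-free medium with ITS supplement; % is scaled to controls: 0 for no effect and ±100 for the full control effect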
Outline: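 IC50 and maximal-response values come from four-parameter logistic fits of titration data. SW-13 cells in serum-free medium received compounds (up to 46 uM final) for 48 h before CellTiter-Glo luminescence.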

Sequence of Cytochrome P450 3A7 (Homo sapiens) (P24462 whole entry, looked up): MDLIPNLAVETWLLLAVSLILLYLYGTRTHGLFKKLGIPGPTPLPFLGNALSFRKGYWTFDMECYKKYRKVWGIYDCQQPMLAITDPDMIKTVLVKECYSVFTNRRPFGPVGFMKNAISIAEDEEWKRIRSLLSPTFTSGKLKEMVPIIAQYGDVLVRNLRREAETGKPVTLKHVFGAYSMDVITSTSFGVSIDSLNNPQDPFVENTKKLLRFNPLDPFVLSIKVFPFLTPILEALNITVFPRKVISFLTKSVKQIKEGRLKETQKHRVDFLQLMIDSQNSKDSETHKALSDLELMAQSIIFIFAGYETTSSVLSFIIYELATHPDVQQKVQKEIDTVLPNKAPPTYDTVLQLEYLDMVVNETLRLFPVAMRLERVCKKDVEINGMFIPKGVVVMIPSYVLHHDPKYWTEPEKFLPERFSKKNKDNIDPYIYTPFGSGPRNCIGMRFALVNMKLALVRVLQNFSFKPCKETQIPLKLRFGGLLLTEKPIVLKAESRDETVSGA

Cc1nc2sc(C(=O)NCc3ccncc3)c(N)c2c(C)c1Cl
inactive: Potency [1] | Potency [2]

Cc1cc(CS(=O)(=O)c2ccccc2)cc(OCc2ccc(CN3CCCC3CO)cc2)c1 (centres undefined)
active: Potency [2] 14.6 µM
inactive: Potency [1]

CCc1cc2c(=O)c(-c3nc4ccccc4s3)coc2c(CN2CCCCC2)c1O
inactive: Potency [1] | Potency [2]

Cc1cn([C@@H]2C[C@@H](O)[C@H](CO)O2)c(=O)[nH]c1=O
active: Potency [4] 23500 nM | Potency [5] 23500 nM | Potency [6] 26400 nM
inactive: Potency [1] | Potency [2] | Potency [3] | Potency [7]

CN(C)C/C=C/C(=O)Nc1ccc(C(=O)Nc2cccc(Nc3ncc(Cl)c(-c4c[nH]c5ccccc45)n3)c2)cc1
active: Potency [2] 10.3 nM and 18.6 nM | Potency [3] 331 nM | Potency [8] 263 nM | Potency [9] 263 nM | Potency [4] 331 nM | Potency [5] 331 nM | Potency [6] 331 nM | Potency [10] 209 nM | Potency [11] 186 nM | Potency [12] 166 nM | Potency [13] 282 nM | Potency [7] 562 nM
inactive: Potency [1]

CCOCC(O)COc1ccc(NC(=O)CC[S+](C)C)cc1 (centres undefined)
inactive: Potency [1] | Potency [2] | Potency [3] | Potency [9] | Potency [4] | Potency [5] | Potency [6] | Potency [10] | Potency [11] | Potency [12] | activity (max response) [13] 1.78% and -20% | Potency [7]

O=C(Nc1cccnn1)N1CCC(=Cc2cccc(Oc3ccc(C(F)(F)F)cn3)c2)CC1
inactive: Potency [1] | Potency [3] | Potency [8] | Potency [4] | Potency [5] | Potency [6] | Potency [10] | Potency [11]
active: Potency [2] 10.3 µM and 6.61 µM | Potency [7] 15800 nM

COc1cc(OC)c(C(=O)CCCN2CCCC2)c(OC)c1
inactive: Potency [1] | Potency [2] | Potency [3] | Potency [8] | Potency [4] | Potency [5] | Potency [6] | Potency [10] | Potency [12] | activity (max response) [13] 9.88% and 2.45% | Potency [7]

N=C(N)c1ccc2cc(OC(=O)c3ccc(N=C(N)N)cc3)ccc2c1
active: Potency [2] 18.6 µM
inactive: Potency [1] | Potency [4] | Potency [10] | Potency [11] | Potency [12] | activity (max response) [13] -32.1%

c1ccc([C@H]2CN3CCSC3=N2)cc1
inactive: Potency [1] | Potency [2] | Potency [3] | Potency [8] | Potency [4] | Potency [5] | Potency [6] | Potency [10] | Potency [12] | activity (max response) [13] -16.6% and 4.55% | Potency [7]

CCCNC(=O)Nc1ccc(Oc2ncnc3cc(OC)c(OC)cc23)cc1Cl
active: Potency [2] 0.517 µM
inactive: Potency [1] | Potency [3] | Potency [8] | Potency [9] | Potency [4] | Potency [5] | Potency [6] | activity (max response) [13] -6.45% | Potency [7]

CC(=O)NS(=O)(=O)c1ccc(N)cc1
inactive: Potency [1] | Potency [2] | activity (max response) [13] 4.13%

CS(=O)c1ccc(-c2nc(-c3ccc(F)cc3)c(-c3ccncc3)[nH]2)cc1 (centres undefined)
inactive: Potency [1] | Potency [7]
active: Potency [2] 20.6 µM | Potency [3] 6790 nM | Potency [8] 6790 nM | Potency [9] 6050 nM | Potency [4] 9590 nM | Potency [10] 7620 nM | Potency [11] 2410 nM | Potency [12] 5400 nM

CCCCc1ccc2nc(NC(=O)OC)[nH]c2c1
active: Potency [2] 0.118 µM | Potency [4] 93.5 nM | Potency [6] 83.3 nM | Potency [11] 59 nM | Potency [12] 41.8 nM | Potency [13] 51.7 nM and 282 nM | Potency [7] 103 nM and 224 nM
inactive: Potency [1]

C#CCN[C@@H]1CCc2ccccc21
inactive: Potency [1] | Potency [2] | Potency [3] | Potency [4] | Potency [5] | Potency [6] | Potency [10] | Potency [12] | activity (max response) [13] 3.89% and -12.7% | Potency [7]

O=C(O)c1ccccc1Nc1cc(Cl)ccc1C(=O)O
inactive: Potency [1] | Potency [2] | activity (max response) [13] -18.2%

O=C(O)c1cccnc1
active: Potency [3] 8330 nM | Potency [8] 5260 nM | Potency [9] 3720 nM | Potency [5] 10500 nM | Potency [11] 2960 nM | Potency [12] 2960 nM
inactive: Potency [1] | Potency [2] | activity (max response) [13] -4.23% and 5.29% | Potency [7]

CC(C)(Sc1cc(C(C)(C)C)c(O)c(C(C)(C)C)c1)Sc1cc(C(C)(C)C)c(O)c(C(C)(C)C)c1
inactive: Potency [1] | Potency [2] | Potency [3] | Potency [8] | Potency [9] | Potency [4] | Potency [5] | Potency [6] | Potency [10] | Potency [11] | Potency [12] | activity (max response) [13] 7.94% and -9.47%

COc1cc2c(Oc3ccc(-c4cnc(Nc5ccc(F)cc5)n(C)c4=O)cc3F)ccnc2cc1OCCCN1CCOCC1
active: Potency [2] 58 nM and 29.5 nM | Potency [8] 23500 nM | Potency [9] 20900 nM | Potency [10] 166 nM | Potency [11] 1050 nM | Potency [12] 83.3 nM | Potency [13] 15800 nM
inactive: Potency [1]

CCCc1nc(C(C)(C)O)c(C(=O)O)n1Cc1ccc(-c2ccccc2-c2nn[nH]n2)cc1
inactive: Potency [1] | Potency [2] | Potency [3] | Potency [8] | Potency [9] | Potency [4] | Potency [5] | Potency [6] | Potency [10] | Potency [11] | Potency [12] | activity (max response) [13] 8.92% | Potency [7]
